Screening data from PubChem.
Sampled rows, rich in hits. Any-hit rate of the full collection: about 1.1%.
LAP4 TOR yeast: modulators of LAP4-GFP expression in yeast, primary screen, S. cerevisiae, multiplex flow cytometry, MLPCN library; 320,000 compounds, 0.34% hits; GFP response vs DMSO, % at 10 µM; 3 h; median GFP as percent of DMSO wells; AID 2023, 2009;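 active = GFP response vs DMSO above a set limit, about the screen mean plus 3 SD, cut at about 150% in these data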
MEP2 TOR yeast: modulators of MEP2-GFP levels in yeast, primary screen, S. cerevisiae, multiplex flow cytometry, MLPCN library; S. cerevisiae MEP2-GFP strain, 3 h; 100% = DMSO control level; GFP response vs DMSO, % at 10 µM; 330,000 compounds, 0.51% hits; AID 2016, 2009;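 active = GFP response versus DMSO above a set limit, roughly screen mean plus 3 SD, cut at about 180% in these data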;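 also: median GFP fluorescence of the barcode-gated MEP2-GFP cells per well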
AGP1-GFP MLPCN: modulators of AGP1-GFP expression in yeast TOR pathway, primary screen, cell-based, multiplex flow cytometry, S. cerevisiae, MLPCN library; GFP response vs DMSO, % at 10 µM; 3 h; GFP as percent of DMSO wells; AID 2066, 2009; 320,000 compounds, 0.02% hits;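 active = GFP response relative to DMSO above a set limit, near screen average plus 3 SD, cut at about 150% in these data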;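 also: median GFP channel fluorescence of the gated AGP1 strain per well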
RPL19A-GFP yeast: RPL19A-GFP expression modulators in yeast, primary screen, cell-based, S. cerevisiae, multiplex flow cytometry, MLPCN | S. cerevisiae RPL19A-GFP strain, 3 h; stronger effect = lower value | 330,000 compounds, 0.3% hits | percent response vs DMSO, % at 10 µM;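 active = percent response vs DMSO below 50%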;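 also: median channel GFP fluorescence of the barcoded RPL19A-GFP strain; lower means less RPL19A-GFP as with rapamycin TOR inhibition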
VLA-4 inh: inhibition in human VLA-4 binding assay, primary screen, VLA-4 allosteric modulator project, MLPCN library, flow cytometry, VLA-4 expressing cells; Integrin alpha-4 (Homo sapiens), P13612; ligand binding flow cytometry; inhibition, % (about 7 µM as worked out from the volumes in the protocol); 330,000 compounds, 0.2% hits; in the data active = inhibition above about 50%
CIT2-GFP yeast: modulators of CIT2-GFP expression in yeast, primary screen, S. cerevisiae, GFP fusion, multiplex flow cytometry, MLPCN library; S. cerevisiae CIT2-GFP strain, 3 h; 100 means same as DMSO wells; 320,000 compounds, 0.065% hits; GFP response vs DMSO, % at 10 µM;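 active = GFP response relative to DMSO above a set limit, near the screen mean plus 3 SD, cut at about 150% in these data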;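 also: ratio of well median GFP fluorescence to mean of DMSO wells on the plate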
VLA-4 allo CP: retest of VLA-4 allosteric modulators, confirmation, cell-based, cherry-picked plates, U937, HUTS-21 LIBS antibody; shares compounds with VLA-4 inh; U937 cells, HUTS-21 LIBS mAb binding, flow cytometry; LDV ligand present at threefold Kd; inhibition, % at 6.7 µM; 1,300 compounds, 2% hits; in the data active = inhibition above about 40%
Large screens that a line does not name were inactive (follow-up assays come after a bar, where shown).

COc1ccccc1Nc1nc2ccc(C)cc2cc1C#N	VLA-4 inh 108 | VLA-4 allo CP inactive
CCCCCCCCOC(=O)c1ccc(N)cc1	VLA-4 inh 49.6 | VLA-4 allo CP inactive
N#CC(C#N)=C1C=CC=CN1/C(=C\c1ccco1)C(=O)c1ccc(-c2ccccc2)cc1	VLA-4 inh 50 | VLA-4 allo CP inactive
Cc1ccccc1C(=O)N1CCC(C(=O)Nc2ccccn2)CC1	VLA-4 inh 51.4 | VLA-4 allo CP inactive
Cc1ccccc1NC(=O)Cn1c(=O)oc2ccccc21	none
Cc1ccc(S(=O)(=O)N2[C@@H](c3ccc(Cl)cc3)C(C(=O)O)=C[C@H]2CC2CCCC2)cc1	LAP4 TOR yeast inconclusive, MEP2 TOR yeast inconclusive, AGP1-GFP MLPCN inconclusive, RPL19A-GFP yeast inconclusive, CIT2-GFP yeast inconclusive | VLA-4 allo CP inactive
CCOC(=O)N1CCN(Cc2nc3cc(NC(=O)CC(C)C)ccc3n2CC)CC1	VLA-4 inh 51 | VLA-4 allo CP inactive
CCc1ccc(OCCCCN(C)Cc2ccccc2)cc1	none
O=C(Cn1cc(C(F)(F)F)ccc1=O)N1CCc2ccccc21	none
CS(=O)(=O)c1ccccc1C(=O)N(CCc1ccccc1)Cc1ccccc1	none
Cc1ccn2c(NC3CCCC3)c(-c3ccncc3)nc2c1	none
N#Cc1c(-c2ccc(Cl)cc2Cl)nc2n(c1=O)CCS2	VLA-4 inh 92.0 | VLA-4 allo CP inactive
O=C(CNC(=O)c1ccccc1)OCCCOC(=O)CNC(=O)c1ccccc1	none
C=CCn1c(SCC(=O)Nc2c(C)n(C)n(-c3ccccc3)c2=O)nc2scc(-c3ccccc3)c2c1=O	none
O=C(c1cc(-c2ccc(Br)cc2)nc2ccccc12)N1CCN(c2ccccc2O)CC1	none | VLA-4 allo CP inactive
Cc1cc(=O)oc2cc(OC(C)C(=O)NCCCN3CCCC3=O)c(Cl)cc12 (stereo not drawn)	VLA-4 inh 52 | VLA-4 allo CP inactive
CCCCC[C@@H]1C=C(C(=O)O)[C@H](c2ccc(Br)cc2)N1S(=O)(=O)c1ccc(C)cc1	none | VLA-4 allo CP inactive
COc1cc(/C=N/c2oc(C)c(C)c2C#N)cc(Br)c1O	none
O=C(CCc1nc2ccccc2s1)OCC(=O)c1ccccc1	none | VLA-4 allo CP inactive
Cc1cc(/C=N\NC(=O)c2cccs2)c(C)n1-c1ccc2ncccc2c1	VLA-4 inh 93.4 | VLA-4 allo CP inactive
Cc1ccc([N+](=O)[O-])cc1S(=O)(=O)Nc1ccc(C(=O)N(C)C)cc1	none
O=C1CCN(CCCc2ccccc2)CCN1[C@H](CO)Cc1ccccc1	VLA-4 inh 54.5 | VLA-4 allo CP inactive
O=C1OC(/C=C/c2ccccc2)=NC/1=C/C=C/c1ccccc1	none
CCN(CC(=O)Nc1c(F)cccc1F)C(=O)CSc1nnc(-c2ccco2)n1CC	none
OCC1OC(n2cnc3c(NC4CCCCC4)ncnc32)C(O)C1O (stereo not drawn)	none | VLA-4 allo CP inactive
CCC(C)C(NC(=O)c1ccc(Cl)cc1)C(=O)O (stereo not drawn)	VLA-4 inh 93.2 | VLA-4 allo CP inactive
O=C(OCc1c(F)cccc1Cl)c1cccnc1Cl	VLA-4 inh 50.6 | VLA-4 allo CP inactive
CC(=O)Oc1c(C)c(=O)n(C)c2ccccc12	none
CCOC(=O)C1CCCN(C2CC(=O)N(c3cccc(C(F)(F)F)c3)C2=O)C1 (stereo not drawn)	none | VLA-4 allo CP inactive
Cn1nc(-c2ccccc2)c2nc3ccccc3nc21	LAP4 TOR yeast inconclusive, MEP2 TOR yeast inconclusive, RPL19A-GFP yeast inconclusive (no result: AGP1-GFP MLPCN)
Cc1ccc(NC(=O)Nc2ccccc2C(N)=O)cc1	none | VLA-4 allo CP inactive
CCC(C)C(NC(=O)c1ccc(Cl)cc1Cl)C(=O)O (stereo not drawn)	none
CN(C)c1ccc(NC(=O)Nc2ccc3c(c2)nnn3C)cc1	none
COc1ccc(CNC(=O)C2CCN(S(C)(=O)=O)CC2)c(OC)c1	VLA-4 inh 53 | VLA-4 allo CP inactive
O=C(NN=C1CCCCCC1)c1ccc(Cl)s1	none
N#CCCN(C(=O)COC(=O)COc1ccccc1Cc1ccccc1)c1ccccc1	none
CC(=O)Nc1ccc(S(=O)(=O)NCCc2cn3nc(C)c(C)nc3n2)cc1	none
COc1cc(OC)cc(C(=O)NNC(=S)NCc2ccco2)c1	VLA-4 inh 52.6 | VLA-4 allo CP inactive
Cn1cc(CCCC(=O)NCc2ccccc2)c2ccccc21	none
Cc1cc(Cl)ccc1NC(=O)Cn1cncn1	VLA-4 inh 52.9 | VLA-4 allo CP inactive
O=C(c1cc(-c2cccs2)nc2ccccc12)N1CCN(S(=O)(=O)c2cccc(F)c2)CC1	VLA-4 inh 91 | VLA-4 allo CP inactive
CCCCN(C)C(=O)C(Cc1ccccc1)NS(=O)(=O)c1ccc2c(c1)CCC(=O)N2 (stereo not drawn)	VLA-4 inh 54 | VLA-4 allo CP inactive
NC(=O)[C@@H]1CC2(CC(c3cccc(NC(=O)[C@H]4CCC(=O)N4)c3)=NO2)CN1C(=O)c1ccc(Cl)cc1 (stereo partly drawn)	none
COc1ccc(-n2c(=S)[nH]c3cc(C(=O)NCCCN4CCOCC4)ccc3c2=O)cc1OC	VLA-4 inh 56 | VLA-4 allo CP inactive
C[C@@H]1NC(=O)N(CCCn2ccnc2)C1=O	none
CCC(C)[C@H]1CNC(=O)C(=O)N1CCCc1cc(OC)c(OC)c(OC)c1 (stereo partly drawn)	none | VLA-4 allo CP inactive
CC(=O)c1ccc(-c2ccccc2OC(F)(F)F)o1	none
